Experimental data from PubChem BioAssay (Tox21).
Activity calls are given as the source filed them. The call rests on the fitted dose curve; in most records, active means well fitted curve in the direction sought with a large enough effect in the repeat runs; inconclusive means weak or mixed curves; inactive means flat fitted curve, though single readings scatter. Starred links: 1 amine or outer side, 2 acyl side, 3 side chain; linkers in the order of their positions; H or OH if unused. Positions of bridges follow the written chain, without caps; N, C: chain ends. Non-standard residues stand in square brackets, D forms with d. Residues, ends and D or L forms follow the SMILES beside them. Chains are numbered I, II in the order given. Actinocin(9to1) = Cc1c2oc3c(C)ccc(C(=O)[*:1])c3nc-2c(C(=O)[*:2])c(N)c1=O; NMeV = CN[C@H](C(=O)O)C(C)C; Sar = CNCC(=O)O

Experiment: qHTS assay to test for compound auto fluorescence at 590 nm (red) in HEK293 cells (AID 720679)
Conditions: red autofluorescence 540/590 nm; series mostly up to 91.3 µM
Method in brief: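 Intensity at 540nm excitation and 590nm emission is reported as Rose Bengal sodium-equivalent autofluorescence. Measurements followed overnight exposure (37C, 5% CO2) of HEK293 cells, 2,000 per well, to 23 nL compound.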

Row | Compound | outcome
1 | CC1=CC(=O)c2ccccc2C1=O | inactive
2 | CCc1ccc(C(c2ccc(CC)cc2)C(Cl)Cl)cc1 | inactive
3 | NCCO | inactive
4 | COc1cc(C(=S)N2CCOCC2)ccc1O | inactive
5 | Cc1cc(Cc2cc(C)cc(C(C)(C)C)c2O)c(O)c(C(C)(C)C)c1 | inactive
6 | Nc1cc(S(=O)(=O)O)cc2cc(S(=O)(=O)O)cc(O)c12 | inactive
7 | Cc1cc(C2(c3cc(C)c(O)cc3C)OS(=O)(=O)c3ccccc32)c(C)cc1O | inactive
8 | CC(=O)N[C@@H](CS)C(=O)O | inactive
9 | CC[C@@H](N)CO | inactive
10 | COC(=O)[C@H]1[C@H]2C[C@@H]3c4[nH]c5cc(OC)ccc5c4CCN3C[C@H]2C[C@@H](OC(=O)c2cc(OC)c(OC)c(OC)c2)[C@@H]1OC | inactive
11 | CC(C)(C)c1ccccc1 | inactive
12 | Cc1ccnc2c1NC(=O)c1cccnc1N2C1CC1 | inactive
13 | CCOC(=O)C(C)C(C)=O (configuration not stated) | inactive
14 | O=Cc1ccc(Cl)cc1 | inactive
15 | O=S(=O)(O)c1ccc2nc(-c3ccccc3)[nH]c2c1 | inactive
16 | CCN(CC)c1ccc2c(C)cc(=O)oc2c1 | inactive
17 | CC(=O)C1=C(C)[C@@H]2C[C@@]3(C1)[C@H](C)CC[C@H]3C2(C)C | inactive
18 | CCCC(=O)c1ccccc1 | inactive
19 | COC(c1ccccc1)(c1ccccc1)[C@H](Oc1nc(C)cc(C)n1)C(=O)O | inactive

Row | Compound | outcome
20 | Cc1cccc2n[nH]nc12 | inactive
21 | Oc1c(Cl)cc(Cl)c(Cl)c1Cc1c(O)c(Cl)cc(Cl)c1Cl | inactive
22 | Cc1scc2c1N(C(=O)CN1CCN(C)CC1)c1ccccc1NC2=O | inactive
23 | CCN(CC)C(=O)Nc1ccc(OCC(O)CNC(C)(C)C)c(C(C)=O)c1 (configuration not stated) | inactive
24 | CC[C@H]1CN2CCc3cc(OC)c(OC)cc3[C@@H]2C[C@@H]1C[C@H]1NCCc2cc(OC)c(OC)cc21 | inactive
25 | OCCOCCN1CCN(C(c2ccccc2)c2ccc(Cl)cc2)CC1 (configuration not stated) | inactive
26 | Cc1cc(C(C)(C)C)c(O)c(C(C)(C)C)c1 | inactive
27 | CC(=O)CC(C)=O | inactive
28 | NC(Cc1ccc(Cl)cc1)C(=O)O (configuration not stated) | inactive
29 | CC1=C(C=O)C(C)(C)CC=C1 | inactive
30 | CCCCOCCOC(=O)c1ccccc1C(=O)OCCOCCCC | inactive
31 | CCCCC/C=C/CC1CC(=O)OC1=O (configuration not stated) | inactive
32 | O=C(O)c1cn(-c2ccc(F)cc2)c2cc(N3CCNCC3)c(F)cc2c1=O | inactive
33 | C=C(C)C(=O)O | inactive
34 | CC(C(O)c1ccc(O)cc1)N1CCC(Cc2ccccc2)CC1 (configuration not stated) | inactive
35 | Cc1c2oc3c(C)ccc(C(=O)N[C@@H]4C(=O)N[C@H](C(C)C)C(=O)N5CCC[C@H]5C(=O)N(C)CC(=O)N(C)[C@@H](C(C)C)C(=O)O[C@@H]4C)c3nc-2c(C(=O)N[C@@H]2C(=O)N[C@H](C(C)C)C(=O)N3CCC[C@H]3C(=O)N(C)CC(=O)N(C)[C@@H](C(C)C)C(=O)O[C@@H]2C)c(N)c1=O (I: T[dV]P[Sar][NMeV] / II: T[dV]P[Sar][NMeV]; ester I:1-I:C, II:1-II:C; linker I:N-II:N via Actinocin(9to1)) | inactive
36 | C=CS(=O)(=O)O | inactive
37 | O=c1n(CC2CO2)c(=O)n(CC2CO2)c(=O)n1CC1CO1 (configuration not stated) | inactive
